This passage reports growth results from PubChem BioAssay (NCI).

The panel holds about 83,000 compounds, 20% with a hit somewhere; the sample as a whole holds those more often.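 A percent growth of 40 corresponds to 60% growth inhibition; 0 means no net growth; -100 means all cells died. Active threshold: below 10.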 Values without a mark were called inactive. Calls of active or inactive are those of the source.

Some test systems named below: T-47D breast; BT-549 breast; MDA-MB-435 melanoma; SW-620 colon; MCF7 breast; HCT-116 colon; HCC-2998 colon; KM12 colon.
Test in all cases: NCI-60 one-dose screen, 48 h (100 = growth as untreated, 0 = no growth, -100 = all killed)
Holding throughout (conditions): 10 µM unless noted

`O=C(NCCNc1nccc(-c2c(-c3cccc(O)c3)nc3sccn23)n1)c1cccc(C(F)(F)F)c1`: the growth with T-47D breast is 69.5%; with BT-549 breast, 88%; with MDA-MB-435 melanoma it was 21.7%; in the test on SW-620 colon it was 107%; in the test on MCF7 breast, 75.3%; in the test with HCT-116 colon, 74.3%. Besides, the growth with HCC-2998 colon was 117%; with KM12 colon, 80.9%.
In the case of `CCCC(=O)Oc1ccc(/C(=C(\C)c2ccc(Cl)cc2)c2ccc(OCCN(CC)CC)cc2)cc1`, the growth was -33.1% (active) in the test with T-47D breast; 22.7% in the test on BT-549 breast; -85.9% (active) in the test on MDA-MB-435 melanoma; -80.2% (active) with SW-620 colon; -78.4% (active) in the test with MCF7 breast; -86.7% (active) with HCT-116 colon. Moreover, the growth was -65.4% (active) in the test with HCC-2998 colon and -44.4% (active) with KM12 colon.
For the compound `CCn1cc(C(=O)O)c(=O)c2cc(F)c(N3CCN(CC(=O)Nc4ccc(C(C)=O)cc4)CC3)cc21`, the growth in the test with T-47D breast was 92%; with BT-549 breast, 109%; in the test on MDA-MB-435 melanoma, 102%; with SW-620 colon, 103%; in the test on MCF7 breast, 99.1%; with HCT-116 colon it was 104%. Besides, the figures for the growth with HCC-2998 colon and in the test with KM12 colon were 96.2% and 97.4%, respectively.
For the compound `Nc1ncnc2c1ccn2-c1cccc(NC(=O)c2cccc(C(F)(F)F)c2)c1`, the growth with T-47D breast is 59.2%; in the test with BT-549 breast, 89.9%; with MDA-MB-435 melanoma, 59%; in the test with SW-620 colon it was 90.2%; in the test on MCF7 breast, 58.6%; in the test with HCT-116 colon, 68.5%. The growth in the test on HCC-2998 colon is 98.6%; in the test on KM12 colon, 54%.
In the case of `O=C(Nc1ccc(-n2ccc3c(NC(=O)c4ccccc4)nccc32)cc1)Nc1cccc(C(F)(F)F)c1`, the growth in the test with T-47D breast is 57.6%; in the test with BT-549 breast, 74%; with MDA-MB-435 melanoma it was 61.4%; in the test with SW-620 colon, 63.4%; in the test on MCF7 breast it was 47.7%; in the test on HCT-116 colon, 4.34% (active). The growth was 67.8% in the test on HCC-2998 colon and 11.2% in the test with KM12 colon.
Turning to `COc1cc(/C=C/C(=O)c2c(C)n([O-])c3cc(C)c(C)cc3[n+]2=O)cc(OC)c1OC`, the growth in the test on T-47D breast is 51.8%; with BT-549 breast, 23%; with MDA-MB-435 melanoma it was 45.8%; with SW-620 colon, 50.1%; with MCF7 breast, 11.1%; with HCT-116 colon, 42.6%. Also, the results for the growth with HCC-2998 colon and in the test with KM12 colon were 85.5% and 69.8%, respectively.
As for `COc1ccc(C(=O)Cn2cnc3c(Nc4cc(C(=O)Nc5ccc(N6CCN(CCO)CC6)cc5)ccc4C)ncnc32)cc1`, the growth with T-47D breast is 91.6%; in the test with BT-549 breast it was 94.9%; in the test on MDA-MB-435 melanoma, 105%; with SW-620 colon it was 105%; in the test with MCF7 breast, 87.1%; in the test on HCT-116 colon, 97.3%. In addition, the growth is 97.4% in the test with HCC-2998 colon and 99.4% in the test with KM12 colon.
For `O=C(NCCNc1nccc(-c2c(-c3cccc(O)c3)nc3sccn23)n1)c1ccccc1`, the growth in the test on T-47D breast is 58.6%; in the test on BT-549 breast, 61.4%; in the test with MDA-MB-435 melanoma, 24%; with SW-620 colon, 78.2%; in the test with MCF7 breast, 38.1%; in the test with HCT-116 colon, 42.5%. In addition, the figures for the growth in the test on HCC-2998 colon and in the test with KM12 colon were 97.8% and 75.9%, respectively.
Take `COc1ccc(-c2c(NC(=O)Nc3ccc(Cl)c(C(F)(F)F)c3)cnn2-c2ccc(S(N)(=O)=O)cc2)cc1`: the growth in the test on T-47D breast is 16.9%; in the test with BT-549 breast, 39.3%; with MDA-MB-435 melanoma, 24.3%; in the test on SW-620 colon, 38.2%; in the test on MCF7 breast it was 11.5%; with HCT-116 colon it was 14.5%. Besides, the growth is 28.5% in the test with HCC-2998 colon and 29.6% in the test on KM12 colon.
Turning to `COC(=O)/C=C/C(=O)c1cc(C)cc(C)c1O`, the growth in the test on T-47D breast was 100%; with BT-549 breast, 103%; with MDA-MB-435 melanoma it was 103%; with SW-620 colon, 110%; in the test on MCF7 breast it was 95.5%; in the test on HCT-116 colon, 106%. For the same compound, the growth is 96.7% in the test with HCC-2998 colon and 99.1% in the test on KM12 colon.
As for `Nc1nc2ccc(CNc3ccc(C(=O)NC(CC(=O)O)C(=O)O)cc3)cc2c(=O)[nH]1` (stereo not drawn), the growth with T-47D breast is 84.7%; in the test with BT-549 breast it was 74.3%; in the test with MDA-MB-435 melanoma, 40.4%; in the test on SW-620 colon, 31.8%; in the test on MCF7 breast, 27.2%; with HCT-116 colon, 16.8%. Also, the growth in the test on HCC-2998 colon is 45.1%; with KM12 colon, 29.8%.
Regarding `C=CCOc1ccc(/C(Cl)=N/N=C(\Cl)c2cc(OC)c(OC)c(OC)c2)cc1`, the growth in the test on T-47D breast is 47.6%; with BT-549 breast, 89.5%; in the test on MDA-MB-435 melanoma, 80.6%; in the test on SW-620 colon, 68.3%; with MCF7 breast, 42.8%; in the test on HCT-116 colon, 70.2%. Further, the growth with HCC-2998 colon was 75.6%; in the test with KM12 colon, 67.9%.
On to `Cc1cn(C2CC(F)C(CO)O2)c(=O)[nH]c1=O` (stereo not drawn), for which the growth in the test on T-47D breast was 98%; in the test on BT-549 breast it was 80.7%; with MDA-MB-435 melanoma, 78.2%; in the test on SW-620 colon it was 115%; in the test on MCF7 breast it was 113%; with HCT-116 colon, 95.6%. In addition, the growth in the test with HCC-2998 colon is 100%; in the test on KM12 colon, 99.1%.
As for `CCC1S/C(=N\N=C(/C)c2cccs2)N(c2ccccc2)C1=O` (stereo not drawn), the growth with T-47D breast was 90.6%; in the test on BT-549 breast, 112%; with MDA-MB-435 melanoma it was 117%; with SW-620 colon, 96.1%; in the test on MCF7 breast it was 84.5%; in the test with HCT-116 colon, 90.2%. For the same compound, the values for the growth in the test with HCC-2998 colon and in the test with KM12 colon were 121% and 115%, respectively.
For the compound `NCC(=O)NS(=O)(=O)OC[C@H]1O[C@@H](n2cnc3c(N)ncnc32)[C@H](O)[C@@H]1O`, the growth in the test on T-47D breast is 7.66% (active); in the test on BT-549 breast, 21.1%; in the test on MDA-MB-435 melanoma it was -49.8% (active); in the test with SW-620 colon, 3.71% (active); in the test with MCF7 breast, 8.27% (active); in the test on HCT-116 colon, 6.57% (active). Also, the growth in the test with HCC-2998 colon is 41.4%; in the test with KM12 colon, 0.735% (active).
With `COc1ccc2c(c1)C(=O)/C(=C/c1ccc(OCC(=O)c3ccc(Cl)cc3)cc1)O2`, the growth is 72.2% in the test on T-47D breast; 80.5% in the test on BT-549 breast; 92.8% in the test on MDA-MB-435 melanoma; 14.2% in the test with SW-620 colon; 104% in the test with MCF7 breast; 30.1% in the test with HCT-116 colon. Besides, the growth in the test with HCC-2998 colon was 21.2%; in the test on KM12 colon it was 104%.
